This note sets out measurements from PubChem BioAssay (Tox21).

“And” between values parts separate entries of the source, which are not always exact repeats. Equal values may be shown once. Inconclusive results are not listed. Some compounds were tested as several samples or in several runs, with calls that do not always agree. The source made the active and inactive calls. The call rests on the fitted dose curve; in most records, active means well fitted curve in the direction sought with a large enough effect in the repeat runs; inconclusive means weak or mixed curves; inactive means no such curve, though single readings can be large; an effect the other way counts as inactive or inconclusive.

Test [1] in a line: Human pregnane X receptor (PXR) small molecule agonists, qHTS cell viability counter screen (AID 1346977). Further: nearly all actives have a fitted effect of over 50% in size. In a few lines:
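Fluorescence read-out (CellTiter-Fluor) of viability in PXR-Luc HepG2 cells, multiplexed with the luciferase agonist read. Compounds in DMSO added after 5hr plating; 24hr total exposure at 37C, 5% CO2.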
On the technique in general: In qHTS, concentration-response curves come from the screen itself.

Test [2] is described as follows: Caspase-3/7 induction in HepG2 cells by small molecules, qHTS assay (AID 1346978). Further: nearly all actives have a fitted effect of over 15% in size. In a few lines:
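Wild-type HepG2 cells, 2,000/well, settled 5 hr at 37 C and 5% CO2, then compound-treated for 17 hr; caspase-3/7 activity read by luminescent Caspase-Glo 3/7 after 30 min at room temperature.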

The nature of test [3]: Caspase-3/7 induction in CHO-K1 cells by small molecules, qHTS cell viability counter screen (AID 1346979). Further: nearly all actives have a fitted effect of over 35% in size. Further: potency means the concentration at half of the fitted maximal effect. In a few lines: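 CHO-K1 wt, 1,500 cells/well; 5hr pre-incubation 37C/5% CO2; compound pin transfer (DMSO); 16hr exposure; CellTiter-Fluor added, 1hr, fluorescence read.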
Test [4] can be described thus: Caspase-3/7 induction in CHO-K1 cells by small molecules, qHTS assay (AID 1346980). Further: nearly all actives have a fitted effect of over 15% in size. In short, it runs like this: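 Wild-type CHO-K1 cells exposed to compounds for 17hr at 37 C, 5% CO2. Caspase-3/7 activity then measured by Caspase-Glo 3/7 luminescence after 30min at room temperature.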
A short description of test [5]: Caspase-3/7 induction in HepG2 cells by small molecules, qHTS cell viability counter screen (AID 1346981). Further: series mostly up to about 92 µM; nearly all actives have a fitted effect of over 30% in size. In a few lines:
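Counter screen for cytotoxicity: HepG2 exposed 16 hr to compounds, then CellTiter-Fluor viability signal (fluorescence, 1 hr reagent incubation).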

Test [6] deals with Nuclear receptor subfamily 1 group I member 2 (Homo sapiens) (UniProt O75469). The test is described as follows: Human pregnane X receptor (PXR) small molecule agonists, qHTS assay (AID 1346982). Further: nearly all actives have a fitted effect of over 35% in size. Further: potency means the concentration at half of the fitted maximal effect. In short, it runs like this: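 Luminescence (ONE-Glo, 30 min RT) after 24 hr compound exposure of PXR-Luc HepG2 cells; cells rested 5 hr post-plating in 5% charcoal-stripped FBS medium.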

Test [7] addresses Cytochrome P450 2D6 (Homo sapiens) (UniProt P10635). Put plainly: Cytochrome P450 Family 2 Subfamily D Member 6 (CYP2D6) small molecule antagonists: luciferase reporter qHTS assay (AID 1671196). Further: nearly all actives have a fitted effect of over 50% in size. Further: potency means the concentration at half of the fitted maximal effect. In short, it runs like this:
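Inhibition of CYP2D6 was gauged by loss of luminescence, since light produced tracks the luciferin generated from a proluciferin substrate. A 10 min room-temperature preincubation preceded 1 h NADPH-supported turnover.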

Test [8] deals with Cytochrome P450 2C19 (Homo sapiens) (UniProt P33261). The test is described as follows: Cytochrome P450 Family 2 Subfamily C Member 19 (CYP2C19) small molecule antagonists: luciferase reporter qHTS assay (AID 1671197). Further: nearly all actives have a fitted effect of over 65% in size. Further: potency means the concentration at half of the fitted maximal effect. In short, it runs like this:
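First, compounds are pinned into enzyme-substrate mix and held 10 min at room temperature. Second, NADPH regeneration solution is added and plates incubate 1 h at 37C. Third, detection reagent is added and luminescence read after 20 min.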

Test [9] concerns the target Cytochrome P450 2C9 (Homo sapiens) (UniProt P11712). Put plainly: Cytochrome P450 Family 2 Subfamily C Member 9 (CYP2C9) small molecule antagonists: luciferase reporter qHTS assay (AID 1671198). Further: nearly all actives have a fitted effect of over 50% in size. Further: potency means the concentration at half of the fitted maximal effect. In short, it runs like this: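 P450-Glo proluciferin substrate with CYP2C9 enzyme; 10 min RT preincubation, then NADPH regeneration 1 h at 37C; luciferin detection reagent 20 min RT, luminescence in relative luminescence units.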
On the technique in general: In a reporter assay the amount or activity of a reporter protein is the signal.

The target in test [10] is Cytochrome P450 1A2 (Homo sapiens) (UniProt P05177). Put plainly: Cytochrome P450 Family 1 Subfamily A Member 2 (CYP1A2) small molecule antagonists: luciferase reporter qHTS assay (AID 1671199). Further: nearly all actives have a fitted effect of over 50% in size. Further: potency means the concentration at half of the fitted maximal effect. In short, it runs like this:
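Signal from luciferin formed by CYP1A2 from a proluciferin substrate is read as luminescence, expressed in relative luminescence units. Compounds sit with enzyme 10 min, NADPH-driven reaction runs 1 h, all at room temperature.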

Test [11] has as its target Cytochrome P450 3A4 (Homo sapiens) (UniProt P08684). The test is described as follows: Cytochrome P450 Family 3 Subfamily A Member 4 (CYP3A4) small molecule antagonists: luciferase reporter qHTS assay (AID 1671201). In a few lines: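 Luminescent readout (RLU) proportional to CYP3A4 activity, from luciferin generated off a proluciferin substrate. Enzyme–substrate mix plus compound 10 min at room temp, NADPH regeneration 1 h, detection reagent 20 min.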

The target in test [12] is Nuclear receptor subfamily 1 group I member 2 (Rattus norvegicus) (UniProt Q9R1A7). The test is described as follows: Rat pregnane X receptor (rPXR) activation by small molecules, qHTS assay (AID 1346983). Further: nearly all actives have a fitted effect of over 20% in size. Conditions: rPXR luciferase reporter cells, One-Glo luminescence, 24 h; stronger effect = higher value. In short, it runs like this:
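Cell-based rPXR activation assay: rPXR cells, 2,000 per well, rested 5hr at 37 C, then exposed to compounds in DMSO for 24 hr at 37 C. Luciferase activity read by One-Glo luminescence after 30 min at room temperature.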

For test [13], the target named is Voltage-gated inwardly rectifying potassium channel KCNH2 (Homo sapiens) (UniProt Q12809). Put plainly: Human Ether-a-go-go-Related Gene (hERG) channel small molecule antagonists: fluorescence cell-based qHTS assay (AID 1671200). In short, it runs like this:
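Read-out: thallium influx as a surrogate for potassium, tracked as fluorescence (480 nm ex/540 nm em) every second for 2 min after Stimulus Buffer addition in dye-loaded hERG-U2OS cells.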
On the % scale 0 is the no-effect control and ±100 the full control effect.

Sequence of Cytochrome P450 2D6 (Homo sapiens) (P10635 whole entry, looked up): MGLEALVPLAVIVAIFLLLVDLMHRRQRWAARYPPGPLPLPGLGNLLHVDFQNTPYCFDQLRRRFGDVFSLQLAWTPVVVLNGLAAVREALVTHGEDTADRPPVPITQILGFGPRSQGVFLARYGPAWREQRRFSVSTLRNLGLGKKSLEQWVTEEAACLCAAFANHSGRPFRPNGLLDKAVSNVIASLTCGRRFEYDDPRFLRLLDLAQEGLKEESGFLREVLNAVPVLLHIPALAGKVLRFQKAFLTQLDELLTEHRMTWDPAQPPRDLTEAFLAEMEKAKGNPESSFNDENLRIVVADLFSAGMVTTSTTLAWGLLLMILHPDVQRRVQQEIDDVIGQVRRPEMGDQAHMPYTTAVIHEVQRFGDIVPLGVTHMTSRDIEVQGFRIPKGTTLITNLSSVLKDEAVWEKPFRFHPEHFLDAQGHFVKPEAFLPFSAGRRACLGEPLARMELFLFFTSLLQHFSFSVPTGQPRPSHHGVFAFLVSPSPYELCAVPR
Sequence of Cytochrome P450 3A4 (Homo sapiens) (P08684 whole entry, looked up): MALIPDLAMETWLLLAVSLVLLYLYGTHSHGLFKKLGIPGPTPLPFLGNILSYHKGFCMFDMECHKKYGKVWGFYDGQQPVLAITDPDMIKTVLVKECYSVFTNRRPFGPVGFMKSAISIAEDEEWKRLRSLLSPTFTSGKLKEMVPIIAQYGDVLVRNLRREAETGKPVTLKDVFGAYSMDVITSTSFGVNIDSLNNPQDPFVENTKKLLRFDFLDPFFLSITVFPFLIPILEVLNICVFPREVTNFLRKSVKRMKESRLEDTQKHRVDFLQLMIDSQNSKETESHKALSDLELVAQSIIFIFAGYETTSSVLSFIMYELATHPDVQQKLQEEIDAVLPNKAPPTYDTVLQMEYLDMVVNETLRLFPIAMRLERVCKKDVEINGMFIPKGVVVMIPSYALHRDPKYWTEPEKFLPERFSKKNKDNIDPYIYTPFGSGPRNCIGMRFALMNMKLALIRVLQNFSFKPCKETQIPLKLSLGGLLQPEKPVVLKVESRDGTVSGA
Sequence of Cytochrome P450 2C9 (Homo sapiens) (P11712 whole entry, looked up): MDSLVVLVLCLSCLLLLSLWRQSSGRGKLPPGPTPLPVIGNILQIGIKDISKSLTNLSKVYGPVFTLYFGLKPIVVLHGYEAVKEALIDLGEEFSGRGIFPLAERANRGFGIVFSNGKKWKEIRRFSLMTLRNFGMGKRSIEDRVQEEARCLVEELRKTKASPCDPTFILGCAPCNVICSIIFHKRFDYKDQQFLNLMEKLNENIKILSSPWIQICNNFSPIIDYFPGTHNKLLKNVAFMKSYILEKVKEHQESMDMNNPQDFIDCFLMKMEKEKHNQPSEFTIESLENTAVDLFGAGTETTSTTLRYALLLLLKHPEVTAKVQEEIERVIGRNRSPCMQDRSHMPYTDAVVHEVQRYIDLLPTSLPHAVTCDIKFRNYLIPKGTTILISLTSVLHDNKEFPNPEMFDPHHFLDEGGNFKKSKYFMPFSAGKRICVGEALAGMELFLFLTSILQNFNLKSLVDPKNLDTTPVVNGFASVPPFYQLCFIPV
Sequence of Nuclear receptor subfamily 1 group I member 2 (Rattus norvegicus) (Q9R1A7 whole entry, looked up): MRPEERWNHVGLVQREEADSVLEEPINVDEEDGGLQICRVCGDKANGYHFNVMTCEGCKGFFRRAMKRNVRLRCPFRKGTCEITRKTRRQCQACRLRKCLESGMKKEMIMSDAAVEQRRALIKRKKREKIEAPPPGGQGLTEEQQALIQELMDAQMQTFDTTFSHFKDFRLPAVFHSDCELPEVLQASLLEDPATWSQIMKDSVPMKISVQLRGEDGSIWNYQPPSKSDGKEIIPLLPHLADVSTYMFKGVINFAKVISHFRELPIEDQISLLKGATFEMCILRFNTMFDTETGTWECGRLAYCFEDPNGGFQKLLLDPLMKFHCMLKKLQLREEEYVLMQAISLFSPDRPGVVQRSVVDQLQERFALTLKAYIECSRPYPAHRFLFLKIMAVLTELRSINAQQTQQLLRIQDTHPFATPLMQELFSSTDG
Sequence of Voltage-gated inwardly rectifying potassium channel KCNH2 (Homo sapiens) (Q12809 whole entry, looked up): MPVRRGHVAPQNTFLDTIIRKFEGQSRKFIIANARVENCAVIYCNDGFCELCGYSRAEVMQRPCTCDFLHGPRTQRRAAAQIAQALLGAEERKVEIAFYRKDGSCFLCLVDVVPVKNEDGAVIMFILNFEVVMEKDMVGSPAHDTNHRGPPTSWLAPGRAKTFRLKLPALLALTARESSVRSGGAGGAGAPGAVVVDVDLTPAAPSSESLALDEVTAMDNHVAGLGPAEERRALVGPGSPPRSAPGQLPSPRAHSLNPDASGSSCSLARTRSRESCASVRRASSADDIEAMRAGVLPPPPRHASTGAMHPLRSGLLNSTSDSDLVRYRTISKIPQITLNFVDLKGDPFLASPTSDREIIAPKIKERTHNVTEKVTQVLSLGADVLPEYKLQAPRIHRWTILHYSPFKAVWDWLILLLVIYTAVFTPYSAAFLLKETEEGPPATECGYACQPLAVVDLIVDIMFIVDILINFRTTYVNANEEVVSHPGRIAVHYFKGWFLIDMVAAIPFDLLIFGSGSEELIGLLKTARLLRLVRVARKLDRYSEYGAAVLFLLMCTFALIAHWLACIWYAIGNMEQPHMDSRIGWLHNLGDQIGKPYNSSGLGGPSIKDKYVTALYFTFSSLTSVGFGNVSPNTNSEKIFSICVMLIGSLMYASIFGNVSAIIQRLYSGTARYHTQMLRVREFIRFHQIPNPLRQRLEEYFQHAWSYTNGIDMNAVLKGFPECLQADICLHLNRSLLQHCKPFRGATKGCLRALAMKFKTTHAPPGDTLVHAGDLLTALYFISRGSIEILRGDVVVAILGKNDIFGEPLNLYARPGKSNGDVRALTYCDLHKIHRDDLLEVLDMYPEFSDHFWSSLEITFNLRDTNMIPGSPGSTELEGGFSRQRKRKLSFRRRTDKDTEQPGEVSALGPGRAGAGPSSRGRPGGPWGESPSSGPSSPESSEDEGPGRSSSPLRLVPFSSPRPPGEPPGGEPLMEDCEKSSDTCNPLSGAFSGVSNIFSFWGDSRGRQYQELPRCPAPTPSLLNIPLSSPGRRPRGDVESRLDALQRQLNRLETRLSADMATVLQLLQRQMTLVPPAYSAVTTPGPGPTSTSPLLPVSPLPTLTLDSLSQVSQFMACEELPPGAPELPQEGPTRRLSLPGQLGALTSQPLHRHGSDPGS
Sequence of Cytochrome P450 1A2 (Homo sapiens) (P05177 whole entry, looked up): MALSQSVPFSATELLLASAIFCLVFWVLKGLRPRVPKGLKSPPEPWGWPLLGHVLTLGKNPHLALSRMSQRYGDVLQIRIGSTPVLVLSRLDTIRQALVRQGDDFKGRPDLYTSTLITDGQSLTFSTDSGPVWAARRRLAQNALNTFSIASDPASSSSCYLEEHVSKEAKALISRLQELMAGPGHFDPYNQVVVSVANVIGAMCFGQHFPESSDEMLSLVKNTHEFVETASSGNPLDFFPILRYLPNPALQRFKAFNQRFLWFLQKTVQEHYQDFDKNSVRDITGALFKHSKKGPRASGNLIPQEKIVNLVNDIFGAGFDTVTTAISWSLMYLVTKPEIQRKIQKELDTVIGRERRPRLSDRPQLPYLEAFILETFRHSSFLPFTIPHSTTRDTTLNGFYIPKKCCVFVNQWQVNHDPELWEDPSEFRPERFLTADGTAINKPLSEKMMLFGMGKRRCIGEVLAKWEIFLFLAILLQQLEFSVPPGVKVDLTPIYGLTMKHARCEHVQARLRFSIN
Sequence of Cytochrome P450 2C19 (Homo sapiens) (P33261 whole entry, looked up): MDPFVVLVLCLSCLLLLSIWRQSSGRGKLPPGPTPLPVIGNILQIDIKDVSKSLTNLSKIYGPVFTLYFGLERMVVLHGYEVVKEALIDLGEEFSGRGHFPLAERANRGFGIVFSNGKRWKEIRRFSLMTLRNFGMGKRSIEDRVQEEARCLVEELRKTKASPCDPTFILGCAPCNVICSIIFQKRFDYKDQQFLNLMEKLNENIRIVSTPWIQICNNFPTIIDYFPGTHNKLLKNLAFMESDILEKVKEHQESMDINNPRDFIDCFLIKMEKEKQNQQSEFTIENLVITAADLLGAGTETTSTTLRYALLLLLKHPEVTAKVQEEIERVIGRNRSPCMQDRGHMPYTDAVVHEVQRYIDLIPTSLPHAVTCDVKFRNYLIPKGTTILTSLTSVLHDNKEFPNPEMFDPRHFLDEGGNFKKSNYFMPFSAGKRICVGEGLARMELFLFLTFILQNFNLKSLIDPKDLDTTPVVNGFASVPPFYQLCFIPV
Sequence of Nuclear receptor subfamily 1 group I member 2 (Homo sapiens) (O75469 whole entry, looked up): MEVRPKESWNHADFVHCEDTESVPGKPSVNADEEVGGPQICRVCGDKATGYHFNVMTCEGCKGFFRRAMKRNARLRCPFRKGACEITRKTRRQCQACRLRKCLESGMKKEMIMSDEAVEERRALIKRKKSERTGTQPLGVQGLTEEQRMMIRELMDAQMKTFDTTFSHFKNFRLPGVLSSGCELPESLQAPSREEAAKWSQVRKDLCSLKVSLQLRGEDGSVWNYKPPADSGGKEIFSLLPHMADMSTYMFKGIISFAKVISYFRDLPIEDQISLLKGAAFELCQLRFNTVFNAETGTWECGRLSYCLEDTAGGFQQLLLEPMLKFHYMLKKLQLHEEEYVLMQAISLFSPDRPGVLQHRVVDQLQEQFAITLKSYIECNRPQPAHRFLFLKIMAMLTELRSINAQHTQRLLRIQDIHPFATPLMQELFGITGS

Take `CCCNC(=O)NS(=O)(=O)c1ccc(Cl)cc1`: the Potency entry in [1], in [2], in test [3], in test [5], in test [6] and in test [7] was “inactive” each time. Also, the Potency result in test [8] and in [11] was “inactive” in each case. Further, the result in test [4] was inactive. The Potency in test [9] is 39.7 µM (active) and 35.6 µM (active); in [10], “inactive and 15.5 µM (active)”.

For the compound `Cn1c(=O)c2[nH]cnc2n(C)c1=O`, the Potency result in test [1], in test [2], in test [3], in test [5], in test [6] and in [7] was “inactive” in each case. The Potency result in [8], in [10] and in test [11] was “inactive” throughout. Further, the compound was classed as inactive in test [4].

For the compound `CCC1(c2ccccc2)C(=O)NCNC1=O`, the Potency result in [1], in test [2], in test [3], in [5], in [6] and in test [7] was “inactive” throughout. The Potency result in test [8], in [9], in [10] and in test [11] was “inactive” each time. For the same compound, the compound was classed as inactive in test [4].

With `N=C(N)c1ccc(OCCCCCOc2ccc(C(=N)N)cc2)cc1`, the Potency result in [1], in test [2], in [5], in test [8] and in [10] was “inactive” throughout. Further, the Potency was 54.2 µM (active) and inactive in test [3]; 68.2 µM (active) and 32.8 µM (active) and inactive in [6]. Further, in [4], the call was inactive.

`NC(=O)NC1NC(=O)NC1=O` (stereo not drawn): the Potency entry in test [1], in test [2], in test [3], in [5], in [8] and in [9] was “inactive” each time. Further, the outcome in [4] was inactive. The max activation in test [12] is -1.54% (inactive). Also, in test [7], the Potency is 35.2 µM (active) and inactive.

On to `Cc1ccc(C)c(OCCCC(C)(C)C(=O)O)c1`, for which the Potency entry in test [1], in test [2], in test [3], in test [5], in [6] and in [7] was “inactive” in each case. In addition, in test [11], the Potency entry is “inactive”. In addition, the call in test [4] was inactive. Besides, the Potency is 50.6 µM (active) and 56.4 µM (active) and inactive in test [8]; 31.9 µM (active) and 35.6 µM (active) and 17.4 µM (active) in [9]; 71 µM (active) and inactive in [10].

As to `NC(N)=NC(=O)c1nc(Cl)c(N)nc1N`, the Potency result in test [2], in [3], in test [5], in test [7], in test [8] and in [9] was “inactive” throughout. Besides, the Potency result in [10] and in test [11] was “inactive” in each case. In addition, the compound was called inactive in test [4] and in test [13]. Further, the Potency in test [6] is 69 µM (active) and 50.4 µM (active) and inactive.

For the compound `NC(=O)c1cnccn1`, the Potency entry in test [1], in test [2], in test [3], in test [5], in test [6] and in [8] was “inactive” each time. Also, the Potency result in test [9], in [10] and in test [11] was “inactive” throughout. For the same compound, the result in test [4] and in test [13] was inactive. Further, the Potency in test [7] is 19.7 µM (active) and inactive.

With `Cc1ccc(S(=O)(=O)NC(=O)NN2CCCCCC2)cc1`, the Potency entry in test [1], in test [2], in test [3] and in test [5] was “inactive” throughout. Moreover, the compound was called inactive in test [4] and in [13].

`OCCc1ccccc1`: the Potency result in test [1], in test [2], in test [3], in test [5], in [6] and in test [7] was “inactive” in each case. For the same compound, the Potency entry in test [8], in test [9], in test [10] and in test [11] was “inactive” in each case. For the same compound, the compound was called inactive in test [4] and in test [13].

As for `COc1c2occc2cc2ccc(=O)oc12`, the Potency entry in test [1], in test [2], in test [3] and in test [5] was “inactive” each time. Besides, the compound was classed as inactive in [4] and in test [13]. Moreover, the Potency is 61.5 µM (active) and 48.6 µM (active) in [6]; 5.06 µM (active) and 10 µM (active) and 4.9 µM (active) in [9].

As to `O=C(O)/C=C\C(=O)O`, the Potency result in [1], in test [2], in [3], in test [5], in test [9] and in test [10] was “inactive” each time. Moreover, in [11], the Potency result was “inactive”. For the same compound, the compound was called inactive in test [4]. The Potency in test [7] was 25.2 µM (active) and inactive; in test [8] it was 41.3 µM (active) and inactive.

As to `O=S(=O)(O)NC1CCCCC1`, the Potency result in test [1], in test [2], in test [3] and in [5] was “inactive” each time. Also, in [4], the call was inactive. Further, the max activation in test [12] was -1.36% (inactive).

`Nc1ccc(S(=O)(=O)Nc2nccs2)cc1`: the Potency entry in test [1], in [2], in test [3], in test [5], in test [6] and in test [7] was “inactive” throughout. In addition, the Potency result in test [8], in test [9], in [10] and in test [11] was “inactive” in each case. Also, the compound was called inactive in test [4].

On to `Nc1ccn([C@H]2CC[C@@H](CO)O2)c(=O)n1`, for which the Potency entry in test [1], in test [2], in [3], in [5], in test [6] and in [7] was “inactive” each time. For the same compound, the Potency result in test [9], in test [10] and in test [11] was “inactive” in each case. Besides, the outcome in test [4] and in [13] was inactive. Further, the Potency in test [8] is 78.3 µM (active) and inactive.

For `O=C(O)CCCCCCCC(=O)O`, the Potency result in test [1], in [2], in test [3], in [5], in test [6] and in test [7] was “inactive” each time. Moreover, the Potency result in [8], in test [10] and in [11] was “inactive” each time. Besides, the compound was called inactive in test [4].

Turning to `O=C(C1CCCCC1)N1CC(=O)N2CCc3ccccc3C2C1` (stereo not drawn), the Potency entry in [1], in test [2], in test [3], in test [5], in [7] and in test [9] was “inactive” in each case. In test [4], the compound was called inactive. For the same compound, the Potency in test [6] was 30.6 µM (active); in test [8], 7.95 µM (active) and 17.8 µM (active) and 9.77 µM (active); in test [10] it was 31.7 µM (active) and 28.3 µM (active) and 17.4 µM (active).

For `Cc1ccc(O)cc1`, the Potency entry in [2], in test [3] and in test [5] was “inactive” throughout. Moreover, the outcome in [4] was inactive.

For the compound `CNC[C@H](O)c1cccc(O)c1`, the Potency entry in test [1], in test [2], in test [3] and in test [5] was “inactive” in each case. Besides, the call in test [4] was inactive. Moreover, the max activation in [12] was -0.862% (inactive).
